# High-throughput results deposited in PubChem BioAssay by National Center for Advancing Translational Sciences (NCATS).
# CHX counter – Cycloheximide Counterscreen for Small Molecule Inhibitors of Shiga Toxin. actives 12% (n = 300,000). cell reporter, cycloheximide protein synthesis inhibition counterscreen. max response, %; in the data active means max response mostly above about 13%, no sharp cut-off; inactive means mostly below about 14%; further: read at 38.3 µM for the half of the compounds with a filed dose
# NS1 inh – qHTS Assay for Inhibitors of Influenza NS1 Protein Function; Potency, µM (series often up to 46.1 µM); actives 0.4% (n = 270,000); AID 2326, 2010; further: actives are rising curves; nearly all actives have a fitted effect of over 50% in size
#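 A cell-based growth assay was used: compounds that relieve NS1-induced slow growth of budding yeast raise OD600. Assay medium was yeast nitrogen base with ammonium sulphate and -URA supplement, pH 6.0, with 2% galactose.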
# Pf growth 96h – Primary qHTS for delayed death inhibitors of the malarial parasite plastid, 96 hour incubation; AID 504834, 2011; Potency, µM (titrated, usually from 28.7 µM), most hits filed as inhibitors; P. falciparum luciferase reporter growth, 96 h; actives 6.9% (n = 320,000); active means well fitted inhibition curve with a large enough effect; inconclusive means small, poorly fitted or top-dose-only effect, or another doubt; inactive means no such curve, though single readings can be large or run the other way
#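 P. falciparum expressing integrated firefly luciferase grown in erythrocytes (2% hematocrit, 0.05% parasitemia final) with compounds for 96 hours at 37 C, 5% CO2. Growth inhibition read as loss of luminescence after adding luciferase detection reagent.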
# Shiga inhibitor – A qHTS for Small Molecule Inhibitors of Shiga Toxin. Vero cells, Shiga toxin protein synthesis inhibition reporter. inhibition, % at 38.7 µM. actives 9.2% (n = 290,000). AID 2315, 2010; in the data active means inhibition mostly above about 28%, no sharp cut-off; inactive means mostly below about 43%
# SARS PLP yeast – qHTS of Yeast-based Assay for SARS-CoV PLP; Potency, µM (titrated, usually from 32.9 µM), most hits filed as activators; AID 485353, 2010; actives 0.19% (n = 330,000); S. cerevisiae expressing SARS-CoV PLpro, growth rescue; further: nearly all actives have a fitted effect of over 55% in size
# Pf growth 48h – Primary qHTS for delayed death inhibitors of the malarial parasite plastid, 48 hour incubation | P. falciparum luciferase growth in erythrocytes, 48 h | Potency, µM (top dose mostly 28.7 µM), most hits filed as inhibitors | actives 5.9% (n = 310,000) | AID 504832, 2011; active means well fitted inhibition curve with a large enough effect; inconclusive means small, poorly fitted or top-dose-only effect, or another doubt; inactive means no such curve, though single readings can be large or run the other way
#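 Luciferase-expressing parasites in RBCs, 2% Hct / 0.1% parasitemia final; RPMI 1640 + 0.5% Albumax; 37 C, 5% CO2, one generation; luminescence read-out, lower signal = inhibition.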
# Hits are given with their value; 0 = inactive; ? = inconclusive; - = no result given; + = active, no number. In the library only some 21% were active in any assay of this set; here they are far more common. Unless noted, the call rests on the fitted dose curve.
SMILES,CHX counter,NS1 inh,Pf growth 96h,Shiga inhibitor,SARS PLP yeast,Pf growth 48h
COc1ccc(CN2CCNC(=O)C2CC(=O)NCCCn2cccn2)c(OC)c1 (centres undefined),0,0,?,0,0,0
COc1ccc(Br)cc1CN(C)CC(=O)Nc1c(Cl)cccc1Cl,0,0,?,0,?,0
CC1(C)Cc2nc(-c3ccccc3)nc(SCC(O)CO)c2CO1 (centres undefined),0,?,10.4µM,0,0,0
C/C(=N/N=C(\C)c1ccccc1O)c1ccccc1O,24,0,0,38,0,0
O=C(CCCOc1ccc(Cl)cc1Cl)N1CCC2(CC1)OCCO2,17,0,-,0,0,0
CCc1ccc(NC(=O)CCc2nnc3ccc(N4CCCC4)nn23)cc1,0,0,0,0,0,0
COc1ccccc1NNC(=O)c1cc(C(C)(C)C)nn1Cc1ccccc1,30,0,?,61,0,?
COc1ccc(NC(=O)Cn2cnc3sc(C)c(S(=O)(=O)N4CCOCC4)c3c2=O)cc1Cl,0,0,0,0,0,?
Cc1cccc2cc(CNC3CCCC3)c(Cl)nc12,0,0,0,0,0,0
Cc1ccc(C(=O)CSc2nnc(COc3ccc(C#N)cc3)n2-c2ccccc2)cc1,0,0,?,0,0,0
COc1ccc(-n2c(COc3ccccc3)nnc2SCc2ccc(C#N)cc2)cc1,0,0,?,0,0,12µM
O=C(CSc1ccc2ccccc2c1)Nc1ncccn1,0,0,0,0,0,0
O=S(=O)(NC1CCCCC1N1CCN(c2ccc(F)cc2)CC1)c1ccccc1 (centres undefined),0,0,0,0,0,?
CCOC(=O)C1CCCN(c2c(Nc3cc(C)cc(C)c3)c(=O)c2=O)C1 (centres undefined),0,0,9.3µM,0,0,-
CCOC(=O)c1c(NC(=O)CN2CCN(C(=O)c3ccco3)CC2)sc2c1CCCC2,0,0,0,0,0,3.7µM
CC(C)C(=O)Nc1cc(C(F)(F)F)ccc1-n1ccnc1,0,-,0,0,0,0
Cc1ccccc1C(=O)O/N=C/c1c(N2CCOCC2)n(C)c2ccccc12,0,0,2.33µM,0,0,2.62µM
O=C(COc1cc(Cl)c(Cl)cc1Cl)Nc1cccc(O)c1,38,0,0,115,0,0
CC(=O)Nc1ccc(S(=O)(=O)N(Cc2ccco2)Cc2cc3ccccc3[nH]c2=O)cc1,0,0,?,0,0,0
CC(=O)c1sc(C(C)(C)C)cc1NC(=O)CCC(=O)O,0,0,0,0,0,0
CCOC(=O)C1=C(C)Nc2nc(C)nn2C1c1cc(OC)ccc1OC (centres undefined),0,0,8.3µM,0,0,0
CC(=O)c1cccc(NC(=O)c2ccco2)c1,0,0,0,0,0,0
CCOc1ccc(NC(=S)NC(=O)c2cccnc2)c([N+](=O)[O-])c1,0,0,?,0,0,0
Cc1ccc(S(=O)(=O)NC(=O)c2ccc(-c3ccc(C)c4ccccc34)o2)cc1,0,0,0,0,0,0
COc1ccc(C2N(S(=O)(=O)c3ccccc3)CCN2S(=O)(=O)c2ccc(C)cc2)cc1 (centres undefined),0,0,9.3µM,0,?,-
SMILES,CHX counter,NS1 inh,Pf growth 96h,Shiga inhibitor,SARS PLP yeast,Pf growth 48h
Cc1nc(CNC(=O)c2ccccc2OC2CCN(S(C)(=O)=O)CC2)cs1,0,0,?,0,0,0
COc1cccc(C2C=C(c3ccc(Br)s3)Nc3ncnn32)c1OC (centres undefined),0,0,2.3µM,0,0,?
O=S(=O)(c1ccc2nc(-c3ccccc3)[nH]c2c1)N1CCN(c2cccc(Cl)c2)CC1,0,0,0,0,0,?
O=c1[nH]c(=S)[nH]c(O)c1N=Nc1ccc2c(c1)OCCO2,23,0,0,27,0,0
O=C(c1ccc(C(F)(F)F)cc1)C1CCCN(C(=O)Cn2cncn2)C1 (centres undefined),0,0,0,0,0,0
CCN(CC)Cc1cc(NC2=NS(=O)(=O)c3ccccc32)ccc1OC(=O)C(C)C,0,0,-,0,0,-
COc1ccc(N2CCN(Cc3cc(=O)oc4c3ccc3ccccc34)CC2)cc1,0,0,11.7µM,0,0,0
CSCc1ccc(C(=O)Nc2ccc(C(N)=O)cc2)cc1,28.4,0,0,50.4,0,0
CCN1CCN(C2=C(NS(=O)(=O)c3ccccc3)C(=O)c3ccccc3C2=O)CC1,12,0,2.9µM,0,0,5.9µM
CC(CNC(=O)c1cccnc1)NC(=O)c1cccnc1 (centres undefined),-,-,0,-,-,0
O=C(N/C(=C/c1ccccc1)C(=O)N1CCCCCC1)c1ccccc1,0,-,0,0,0,0
COc1ccc(-c2c([C@H]3[C@H]4C=CC[C@@H](C)[C@@H]4C(=O)N3Cc3ccccc3)ccc3ccccc23)cc1OC,0,0,2.9µM,0,0,2.3µM
Cc1sc2ncnc(N/N=C/c3cccc(O)c3)c2c1C,42.3,0,0,29.4,0,0
N#CC1=C(N)NC(SCc2ccc(F)cc2)=C(C#N)C12CCCCC2,0,0,?,0,0,?
COCCn1nnnc1C(c1cccs1)N1CCN(c2cc(C)ccc2C)CC1 (centres undefined),0,0,?,0,0,13.1µM
Cn1c2ccccc2c(=O)c2cc(NCCCN3CCOCC3)ccc21,-,-,-,-,0,-
CCOc1ccc(NC(=O)CSc2ncc(-c3ccc(F)cc3)n2Cc2ccco2)cc1,0,0,?,0,0,?
Cc1ccc(-c2nn(-c3ccccc3)cc2/C=C(\C#N)c2cccc(C#N)c2)o1,0,0,-,0,0,12µM
CN(C)/C=C/C(=O)c1ccc(Cl)c([N+](=O)[O-])c1,20.5,0,0,0,0,0
C=C(C)C1CCC(C)=CC1c1c(O)cc(O)cc1CCCCC (centres undefined),0,-,-,0,-,-
COc1ccc(C(C(=O)Nc2ccc(C(C)C)cc2)N(C)C(=O)c2ccc(=O)[nH]c2)cc1 (centres undefined),0,-,0,0,0,?
Cc1ccc2cc(CN(Cc3ccc4c(c3)OCO4)Cc3nnnn3Cc3ccco3)c(=O)[nH]c2c1C,0,0,?,0,0,8.3µM
Cc1cccc(CNC(=O)c2ccc3nc(Cc4ccccc4F)oc3c2)n1,58,0,0,111,0,0
Clc1ccccc1-c1ncc(-c2ccccc2)o1,26,0,0,-,0,0
O=C(/C=C/c1ccccc1[N+](=O)[O-])Nc1cccc(S(=O)(=O)NC2=NCCCCC2)c1,-,-,-,-,0,-
SMILES,CHX counter,NS1 inh,Pf growth 96h,Shiga inhibitor,SARS PLP yeast,Pf growth 48h
O=C(Nc1ccncc1)C1COc2ccccc2O1 (centres undefined),11,0,?,0,0,0
Nc1ccccc1S(=O)(=O)Nc1cccc2cccnc12,0,-,-,0,-,-
CCc1cc2c(=O)c(-c3nc4ccccc4n3C)c(C)oc2c(CN2CCN(C)CC2)c1O,0,0,-,0,0,?
CC(C)(C)c1ccc(OCCON2C(=O)CCC2=O)c(Cl)c1,39,0,0,63,0,-
CC(C)c1ccc2[nH]c(O)c(N=NC(=S)NCCc3ccccc3)c2c1,0,0,9.3µM,0,?,?
NC(N)=N/N=C/c1cc([N+](=O)[O-])ccc1O,12,0,0,0,?,?
